Experimental data: PubChem BioAssay (NCI)
This is part of a sample that, as a whole, favours compounds with a hit. Of some 79,000 tested, about 15% had one in any assay. Values without a mark were called inactive. Activity calls are given as the source filed them. Rule as the data show it: active = growth inhibition above about 70%; inactive = the rest.

Key:
[1] = NCI Yeast Anticancer Drug Screen. Data for the rad50 strain (AID 155);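 also: 0% = growth of vehicle-only cultures of the same strain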; conditions: S. cerevisiae rad50 strain growth inhibition, stronger effect = higher value
How it was run: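 A DNA repair-deficient yeast mutant serves as the test organism; compound-induced growth inhibition is calculated against vehicle-treated cells.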

[2] = NCI Yeast Anticancer Drug Screen. Data for the mec2-1 strain (AID 157); conditions: S. cerevisiae mec2-1 strain, stronger effect = higher value
How it was run: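 mec2-1 yeast strain, carrying an alteration in DNA damage repair or cell cycle control, was exposed to compounds; growth inhibition was measured relative to vehicle-treated controls.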

[3] = NCI Yeast Anticancer Drug Screen. Data for the cln2 rad14 strain (AID 165);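 also: 0% = growth equal to vehicle treated cultures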; conditions: S. cerevisiae cln2 rad14 strain, stronger effect = higher value
How it was run: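 Yeast carrying cln2 and rad14 alterations (cell cycle control and DNA damage repair) were exposed to compounds. Growth inhibition was measured against vehicle-treated controls.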

[4] = NCI Yeast Anticancer Drug Screen. Data for the bub3 strain (AID 167); conditions: S. cerevisiae bub3 mutant strain, stronger effect = higher value
How it was run: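 Inhibition values come from growth of compound-treated mutant yeast normalised to vehicle-treated controls.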

[5] = NCI Yeast Anticancer Drug Screen. Data for the mlh1 rad18 strain (AID 175); conditions: S. cerevisiae mlh1 rad18 strain growth inhibition, stronger effect = higher value
How it was run: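 Growth inhibition of the yeast strain was measured after compound exposure and expressed relative to vehicle-treated controls. The strain carries defined defects in DNA damage repair.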

[6] = NCI Yeast Anticancer Drug Screen. Data for the sgs1 mgt1 strain (AID 161);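 also: 0% = growth of cultures given vehicle only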; conditions: S. cerevisiae sgs1 mgt1 strain, stronger effect = higher value
How it was run: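 Yeast cells carrying a defined DNA-repair defect were exposed to test compounds. Growth inhibition was measured relative to vehicle-treated controls.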

[7] = at 5.0 µM (retest, dose inferred, filed as 0.5)
[8] = at 50.0 µM (retest, dose inferred, filed as 5.0)

Row | SMILES | growth inhibition [1, 7] | growth inhibition [1, 8] | growth inhibition ([1]; at 50.0 µM) | growth inhibition [2, 7] | growth inhibition [2, 8] | growth inhibition ([2]; at 50.0 µM) | growth inhibition [3, 7] | growth inhibition [3, 8] | growth inhibition ([3]; at 50.0 µM) | growth inhibition [4, 7] | growth inhibition [4, 8] | growth inhibition ([4]; at 50.0 µM) | growth inhibition [5, 7] | growth inhibition [5, 8] | growth inhibition ([5]; at 50.0 µM) | growth inhibition [6, 7] | growth inhibition [6, 8] | growth inhibition ([6]; at 50.0 µM)
1 | [O-][n+]1c2ccccc2cc2c1c1ccccc1n2O | -1% | 1% | 20.1% | 0% | 0% | 5.2% | 4% | 8% | 46.4% | 6% | 4% | 0.45% | -4% | -5% | 13.9% | – | – | –
2 | Nc1ccc(SC23CC4CC(CC(C4)C2)C3)cc1 | – | – | – | 0% | 42% | 94.4% (active) | -69% | 61% | 95.1% (active) | 40% | 33% | 95.7% (active) | 10% | 91% (active) | 89.2% (active) | 9% | 78% (active) | 96% (active)
3 | O=Nc1c2n[nH]c1CCCCCCCCC2 | 24% | 99% (active) | 99.4% (active) | 45% | 99% (active) | 99.4% (active) | 23% | 99% (active) | 99.5% (active) | 37% | 99% (active) | 99.3% (active) | 75% (active) | 99% (active) | 96.8% (active) | – | – | –
4 | CC1CCC2(NC1)OC1CC3[C@@H]4CC=C5C=CCC[C@]5(C)C4CC[C@]3(C)C1C2C (stereo not given in full) | – | – | – | 4% | 99% (active) | 93.1% (active) | 6% | 97% (active) | 90.9% (active) | -33% | 98% (active) | 90.8% (active) | -10% | 97% (active) | 89.1% (active) | -4% | 98% (active) | 91.6% (active)
5 | C1=C(C2=CCCc3ccccc32)c2ccccc2CC1 | -1% | 36% | 30.4% | -5% | 27% | 34.5% | -4% | 59% | -45.8% | – | – | – | -1% | 43% | 74.9% (active) | -3% | 50% | 31.9%
6 | COC(=O)CSC(=S)Nc1ccc(Cl)cc1 | – | – | – | -6% | 96% (active) | 4.25% | -5% | 60% | -74.6% | -7% | 85% (active) | 36.5% | 7% | 98% (active) | 51.4% | -4% | 97% (active) | 44.3%
